{"source": "PubChem BioAssay", "note": "The source made the active and inactive calls. Cut-off read from the data, not from the text of the source: active = inhibition above about 31%; inactive = the rest."}
{"assay": "MRP1 drug-resistance reversers in H69AR cells – cell-based, doxorubicin co-treatment, pilot screen (AID 601)", "conditions": "H69AR cells, CellTiter-Glo, 72 h; compound alone cytotoxicity; at 10 µM", "units": {"viability": "%"}}
{"compound": "O=C(c1ccc2nc(N3CCCCC3)sc2c1)N1CCN(c2ccccn2)CC1", "viability": 102}
{"compound": "CC(C)CCNC(=O)Cn1c(NCCC(C)C)nc2c1c(=O)n(C)c(=O)n2C", "viability": 93.7}
{"compound": "CC(=O)NC(C)c1nc2ccccc2n1C(C)C", "note": "(stereo not drawn)", "viability": 93.9}
{"compound": "NC(=O)CSc1cn(CCNC(=O)c2cccs2)c2ccccc12", "viability": 93.4}
{"compound": "Cc1cccc(C2CC(c3ccc(Cl)cc3)Nc3nc(N)nn32)c1", "note": "(stereo not drawn)", "viability": 96.6}
{"compound": "CCOC(=O)CN1CC23C=CC(O2)C(C(=O)Nc2ccc(C(C)=O)cc2)C3C1=O", "note": "(stereo not drawn)", "viability": 96.4}
{"compound": "CCCSc1nnc(N2C(=O)CC(c3ccsc3)C3=C2CCCC3=O)s1", "note": "(stereo not drawn)", "viability": 92.7}
{"compound": "O=C(CN1CCN(Cc2ccc(F)cc2Cl)C1=O)NCCCN1CCOCC1", "viability": 102}
{"compound": "CN(C)CCCN1C(=O)CSC1c1ccccc1", "note": "(stereo not drawn)", "viability": 94.4}
{"compound": "COC(=O)Cn1c(=O)c2c(nc3n2CC(C)CN3c2ccc(C)c(C)c2)n(C)c1=O", "note": "(stereo not drawn)", "viability": 85.5}
{"compound": "CCCSC1=C(C#N)C(c2cc(OC)ccc2OC)CC(=O)N1", "note": "(stereo not drawn)", "viability": 89.1}
{"compound": "O=C(Nc1ccc(CN2CCOCC2)cc1)c1cc2ccccn2n1", "viability": 94.7}
{"compound": "CCN(CC)CCn1c(=N)n(CCO)c2ccccc21", "viability": 101}
{"compound": "CCN(CCCNS(=O)(=O)c1ccc2c(c1)oc(=O)n2C)c1cccc(C)c1", "viability": 90.1}
{"compound": "COc1ccc(OC)c(C2=NOC(C(=O)Nc3c(C)n(C)n(-c4ccccc4)c3=O)C2)c1", "note": "(stereo not drawn)", "viability": 95.3}
{"compound": "O=C(Cn1cc2c(n1)CCCCC2)N1CCc2ccccc2C1", "viability": 92.9}
{"compound": "Cn1c(=O)c2c(nc(SCCCC#N)n2Cc2c(F)cccc2Cl)n(C)c1=O", "viability": 77.3}
{"compound": "CCN1CCN(Cc2ccc(NC(=O)Nc3ccccc3)cc2)CC1", "viability": 88.7}
{"compound": "CCOC(=O)N1CCN(Cc2nc3c(c(=O)n(C)c(=O)n3C)n2Cc2ccccc2)CC1", "viability": 89.1}
{"compound": "COCCCNC(=O)Cn1cc2c(n1)CCC(C)C2", "note": "(stereo not drawn)", "viability": 90.1}
{"compound": "C=CCc1ccccc1OCCCCN1CCCC1", "viability": 83.3}
{"compound": "COc1ccc(OCC(=O)N2CC3(C)CC2CC(C)(C)C3)cc1", "note": "(stereo not drawn)", "viability": 99.8}
{"compound": "O=C1c2ccccc2C(Nc2ccc(-c3nc4ccccc4[nH]3)cc2)N1Cc1ccco1", "note": "(stereo not drawn)", "viability": 83.1}
{"compound": "CCCNc1nc(N2CCOCC2)nc(N2CCOCC2)n1", "viability": 90.5}
{"compound": "COCCn1c(SCC(=O)Nc2ccc3c(c2)OCCO3)nc2c(c1=O)SC(C)C2", "note": "(stereo not drawn)", "viability": 84.4}
{"compound": "COc1ccc(NC(=O)C2CCCN2S(=O)(=O)c2cccc3cccnc23)c(OC)c1", "note": "(stereo not drawn)", "viability": 95}
{"compound": "CCOC(=O)Cn1ncc(-c2ccccc2)c1N", "viability": 93}
{"compound": "O=C(O)C1CC(=O)N(CCOc2ccccc2)C1", "note": "(stereo not drawn)", "viability": 93.9}
{"compound": "Cc1ccc(-n2c3c(cc(C(=O)NCCCN4CCOCC4)c2=O)C(=O)CC(C)(C)C3)cc1", "viability": 85}
{"compound": "CCOC(=O)C1CCN(Cc2ccc(OC)c(C)c2OC)CC1", "viability": 86.9}
{"compound": "COc1ccc(C(C)N2CC34C=CC(O3)C(C(=O)OCC(C)C)C4C2=O)cc1", "note": "(stereo not drawn)", "viability": 85.1}
{"compound": "Cc1c(NC(=O)C2CCCCN2S(=O)(=O)c2ccc(Cl)cc2)c(=O)n(-c2ccccc2)n1C", "note": "(stereo not drawn)", "viability": 91.3}
{"compound": "CC(C)(NC(=O)N1CCCC1)c1cccc(C(C)(C)NC(=O)N2CCCC2)c1", "viability": 95.5}
{"compound": "CC(C)NC(=O)c1ccc2c(c1)nnn2C", "viability": 99.4}
{"compound": "Cc1ccc(C(=O)CC2(O)C(=O)N(C)c3ccc(Br)cc32)c(C)c1", "note": "(stereo not drawn)", "viability": 75}
{"compound": "Cc1ccc(NC(=O)CN(c2ccc3c(c2)OCO3)S(=O)(=O)c2c(C)n[nH]c2C)cc1", "viability": 93.1}
{"compound": "COc1ccc(N2CCN(Cc3nc4c(c(=O)n(C)c(=O)n4C)n3Cc3ccccc3C)CC2)cc1", "viability": 80}
{"compound": "CN(C(=O)c1ccco1)c1nnc(C23CC4CC(CC(C4)C2)C3)s1", "viability": 75.9}
{"compound": "CCCC(=O)C1=C(N(C)c2ccccc2)CC(C)(C)C(C(=O)OC)C1=O", "note": "(stereo not drawn)", "viability": 94.4}
{"assay": "yeast transport mutant growth inhibition pilot in 384-well plates, post-Golgi transport modulator project (AID 636)", "conditions": "absorbance 615 nm, about 18 h, stronger effect = higher value"}
{"compound": "O=C(c1ccc2nc(N3CCCCC3)sc2c1)N1CCN(c2ccccn2)CC1", "inhibition": "-1.54% (inactive)"}
{"compound": "CC(C)CCNC(=O)Cn1c(NCCC(C)C)nc2c1c(=O)n(C)c(=O)n2C", "inhibition": "1.73% (inactive)"}
{"compound": "CC(=O)NC(C)c1nc2ccccc2n1C(C)C", "note": "(stereo not drawn)", "inhibition": "-2.8% (inactive)"}
{"compound": "NC(=O)CSc1cn(CCNC(=O)c2cccs2)c2ccccc12", "inhibition": "-4% (inactive)"}
{"compound": "Cc1cccc(C2CC(c3ccc(Cl)cc3)Nc3nc(N)nn32)c1", "note": "(stereo not drawn)", "inhibition": "0.4% (inactive)"}
{"compound": "CCOC(=O)CN1CC23C=CC(O2)C(C(=O)Nc2ccc(C(C)=O)cc2)C3C1=O", "note": "(stereo not drawn)", "inhibition": "-1.07% (inactive)"}
{"compound": "CCCSc1nnc(N2C(=O)CC(c3ccsc3)C3=C2CCCC3=O)s1", "note": "(stereo not drawn)", "inhibition": "-5.87% (inactive)"}
{"compound": "O=C(CN1CCN(Cc2ccc(F)cc2Cl)C1=O)NCCCN1CCOCC1", "inhibition": "-3.07% (inactive)"}
{"compound": "CN(C)CCCN1C(=O)CSC1c1ccccc1", "note": "(stereo not drawn)", "inhibition": "-4.67% (inactive)"}
{"compound": "COC(=O)Cn1c(=O)c2c(nc3n2CC(C)CN3c2ccc(C)c(C)c2)n(C)c1=O", "note": "(stereo not drawn)", "inhibition": "-9.47% (inactive)"}
{"compound": "CCCSC1=C(C#N)C(c2cc(OC)ccc2OC)CC(=O)N1", "note": "(stereo not drawn)", "inhibition": "-4.4% (inactive)"}
{"compound": "O=C(Nc1ccc(CN2CCOCC2)cc1)c1cc2ccccn2n1", "inhibition": "0.38% (inactive)"}
{"compound": "CCN(CC)CCn1c(=N)n(CCO)c2ccccc21", "inhibition": "-5.32% (inactive)"}
{"compound": "CCN(CCCNS(=O)(=O)c1ccc2c(c1)oc(=O)n2C)c1cccc(C)c1", "inhibition": "-0.38% (inactive)"}
{"compound": "COc1ccc(OC)c(C2=NOC(C(=O)Nc3c(C)n(C)n(-c4ccccc4)c3=O)C2)c1", "note": "(stereo not drawn)", "inhibition": "-2.93% (inactive)"}
{"compound": "O=C(Cn1cc2c(n1)CCCCC2)N1CCc2ccccc2C1", "inhibition": "-2.18% (inactive)"}
{"compound": "Cn1c(=O)c2c(nc(SCCCC#N)n2Cc2c(F)cccc2Cl)n(C)c1=O", "inhibition": "-1.33% (inactive)"}
{"compound": "CCN1CCN(Cc2ccc(NC(=O)Nc3ccccc3)cc2)CC1", "inhibition": "2.82% (inactive)"}
{"compound": "CCOC(=O)N1CCN(Cc2nc3c(c(=O)n(C)c(=O)n3C)n2Cc2ccccc2)CC1", "inhibition": "-2.13% (inactive)"}
{"compound": "COCCCNC(=O)Cn1cc2c(n1)CCC(C)C2", "note": "(stereo not drawn)", "inhibition": "0% (inactive)"}
{"compound": "C=CCc1ccccc1OCCCCN1CCCC1", "inhibition": "-9.05% (inactive)"}
{"compound": "COc1ccc(OCC(=O)N2CC3(C)CC2CC(C)(C)C3)cc1", "note": "(stereo not drawn)", "inhibition": "-3.2% (inactive)"}
{"compound": "O=C1c2ccccc2C(Nc2ccc(-c3nc4ccccc4[nH]3)cc2)N1Cc1ccco1", "note": "(stereo not drawn)", "inhibition": "0.4% (inactive)"}
{"compound": "CCCNc1nc(N2CCOCC2)nc(N2CCOCC2)n1", "inhibition": "-0.52% (inactive)"}
{"compound": "COCCn1c(SCC(=O)Nc2ccc3c(c2)OCCO3)nc2c(c1=O)SC(C)C2", "note": "(stereo not drawn)", "inhibition": "-1.07% (inactive)"}
{"compound": "COc1ccc(NC(=O)C2CCCN2S(=O)(=O)c2cccc3cccnc23)c(OC)c1", "note": "(stereo not drawn)", "inhibition": "91.4% (active)"}
{"compound": "CCOC(=O)Cn1ncc(-c2ccccc2)c1N", "inhibition": "-7.95% (inactive)"}
{"compound": "O=C(O)C1CC(=O)N(CCOc2ccccc2)C1", "note": "(stereo not drawn)", "inhibition": "-3.51% (inactive)"}
{"compound": "Cc1ccc(-n2c3c(cc(C(=O)NCCCN4CCOCC4)c2=O)C(=O)CC(C)(C)C3)cc1", "inhibition": "0.53% (inactive)"}
{"compound": "CCOC(=O)C1CCN(Cc2ccc(OC)c(C)c2OC)CC1", "inhibition": "-2.4% (inactive)"}
{"compound": "COc1ccc(C(C)N2CC34C=CC(O3)C(C(=O)OCC(C)C)C4C2=O)cc1", "note": "(stereo not drawn)", "inhibition": "-4.27% (inactive)"}
{"compound": "Cc1c(NC(=O)C2CCCCN2S(=O)(=O)c2ccc(Cl)cc2)c(=O)n(-c2ccccc2)n1C", "note": "(stereo not drawn)", "inhibition": "-3.47% (inactive)"}
{"compound": "CC(C)(NC(=O)N1CCCC1)c1cccc(C(C)(C)NC(=O)N2CCCC2)c1", "inhibition": "-4.42% (inactive)"}
{"compound": "CC(C)NC(=O)c1ccc2c(c1)nnn2C", "inhibition": "-4.05% (inactive)"}
{"compound": "Cc1ccc(C(=O)CC2(O)C(=O)N(C)c3ccc(Br)cc32)c(C)c1", "note": "(stereo not drawn)", "inhibition": "-4.13% (inactive)"}
{"compound": "Cc1ccc(NC(=O)CN(c2ccc3c(c2)OCO3)S(=O)(=O)c2c(C)n[nH]c2C)cc1", "inhibition": "-5.73% (inactive)"}
{"compound": "COc1ccc(N2CCN(Cc3nc4c(c(=O)n(C)c(=O)n4C)n3Cc3ccccc3C)CC2)cc1", "inhibition": "-2.4% (inactive)"}
{"compound": "CN(C(=O)c1ccco1)c1nnc(C23CC4CC(CC(C4)C2)C3)s1", "inhibition": "-3.73% (inactive)"}
{"compound": "CCCC(=O)C1=C(N(C)c2ccccc2)CC(C)(C)C(C(=O)OC)C1=O", "note": "(stereo not drawn)", "inhibition": "-2.47% (inactive)"}
